Screening results (PubChem BioAssay)
In the library only some 2.4% were active in any assay of this set; here they are far more common.
M1 PAM parental: M1 PAM counterscreen hit in parental CHO-K1 cells; ATP EC20, Fluo-8 calcium fluorescence; 0% at ATP EC20, 100% at ATP max; activation, % at 3 µM; 360,000 compounds, 0.02% hits;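 active means activation above the run cutoff, the mean activation of all test compounds plus 3 SD, cut at about 40% in these data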;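 further: peak over basal fluorescence ratio in a 140 s read after ATP addition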
M1 ag parental: M1 agonist counterscreen hit in parental CHO-K1 cells; AID 602248; 360,000 compounds, 0.48% hits; Fluo-8 calcium fluorescence; scaled to maximal ATP response, vehicle zero; activation, % at 3 µM; in the data active means activation above about 15%;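 further: untransfected CHO-K1 host cells lacking M1 receptor as counterscreen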
M1 antag: human CHRM1 antagonism; P11229; CHO-K1 hM1, Fluo-8 calcium fluorescence, ACh EC80 antagonist; inhibition, % at 3 µM; 360,000 compounds, 1.3% hits;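 active means percent inhibition above its own plate's cutoff, namely the mean of that plate's compound wells plus 3 SD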;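 further: peak over basal fluorescence ratio during 140 s after agonist addition; 0% = ACh EC80 plus DMSO and 100% = DMSO alone without agonist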
Target sequence (P11229 whole entry, looked up): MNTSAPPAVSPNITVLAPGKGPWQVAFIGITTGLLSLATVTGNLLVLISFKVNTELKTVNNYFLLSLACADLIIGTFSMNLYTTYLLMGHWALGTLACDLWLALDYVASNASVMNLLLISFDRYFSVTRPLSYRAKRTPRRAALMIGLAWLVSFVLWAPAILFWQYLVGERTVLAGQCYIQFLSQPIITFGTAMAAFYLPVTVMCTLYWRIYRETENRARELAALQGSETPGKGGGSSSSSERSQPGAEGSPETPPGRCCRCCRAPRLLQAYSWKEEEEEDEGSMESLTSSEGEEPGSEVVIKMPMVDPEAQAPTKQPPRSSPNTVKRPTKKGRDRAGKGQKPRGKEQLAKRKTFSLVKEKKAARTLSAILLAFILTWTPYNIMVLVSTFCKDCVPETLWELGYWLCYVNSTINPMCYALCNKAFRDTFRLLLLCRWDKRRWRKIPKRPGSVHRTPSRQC
CHO-K1 Ca antag: nonselective inhibitor or artifact in parental CHO-K1 cells | ATP-induced calcium, Fluo-8 fluorescence | inhibition, % at 3 µM | 360,000 compounds, 0.6% hits | AID 602250;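 active means inhibition above a per-plate cutoff, the plate's mean sample inhibition plus 3 SD, cut at about 24% in these data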;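 further: 0% = DMSO plus EC80 ATP and 100% = DMSO alone without ATP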
M1 ag: human M1 muscarinic receptor agonism; activation, % at 3 µM; P11229; AID 588814; CHO-K1 hM1, Fluo-8 calcium fluorescence, agonist mode; 0% DMSO, 100% acetylcholine EC100; 360,000 compounds, 0.33% hits;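 active means activation above the run's mean compound activation plus 3 SD, cut at about 16% in these data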;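 further: peak over basal fluorescence ratio within a 140 s kinetic read after compound addition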
M1 PAM: positive allosteric modulators of human M1 muscarinic receptor; P11229; CHO-K1 hM1, Fluo-8 calcium fluorescence, ACh EC20; 0% = ACh EC20, 100% = maximal ACh; activation, % at 3 µM; 360,000 compounds, 0.088% hits; AID 588819; in the data active means activation above about 19%, passing the limit was not always enough
Active calls of the source: *; . = not tested or not shown.

SMILES	M1 PAM parental	M1 ag parental	M1 antag	CHO-K1 Ca antag	M1 ag	M1 PAM
O=C(COC(=O)Cc1ccccc1)NC12CC3CC(CC(C3)C1)C2	-0.9	-0.1	-20.9	-2.6	-1.5	1.5
COc1cc(/C=C/[N+](=O)[O-])ccc1O	-11.3	-0.2	6.9	-0.1	-2.1	1.6
COc1cccc(-n2c(/C=C/c3ccc(O)c(O)c3)nc3ccccc3c2=O)c1	-17.5	1.7	17.2	25.2*	-3.0	-10.5
N=c1sccn1Cc1ccccc1F	-7.1	0.3	2.8	-21.9	17.4*	-8.5
CCCCCc1nc2c(c(=O)c3ccccc3n2C)c(=O)n1C1CCCCCC1	24.0	20.9*	0.7	-10.5	7.1	-10.1
COc1cc(CN2CC=C(c3ccc(F)cc3)CC2)cc(OC)c1	-6.8	0.9	30.8*	-2.4	-10.2	-25.4
CCc1cc(=O)oc2cc(OCC(=O)N3C[C@H]4C[C@@H](C3)c3cccc(=O)n3C4)ccc12	-2.0	0.1	-11.3	8.1	-8.5	11.1
CS(=O)(=O)c1ccc(C2=C(CNC(=O)c3ccncc3)[C@H]3CC[C@@H](C2)N3Cc2ccccc2)cc1	13.3	0.5	8.2	-5.2	-10.7	-8.4
CN1CC(C(=O)c2ccc(Cl)cc2)C(c2ccc(Cl)cc2Cl)C1 (stereo not given)	12.8	1.8	8.1	-6.6	-6.4	-10.0
Cc1cc(-c2cc(C)c(N)c(C)c2)cc(C)c1N	-3.7	0.6	3.6	-12.7	-1.4	-5.1
CN1CCN(CC#CCOc2ccc(Cl)cc2)CC1	-3.0	-0.2	5.3	1.5	-9.1	-5.5
Cc1ccc(C2CC3CCC(C2)N3Cc2ccccc2F)cc1 (stereo not given)	-11.8	1.1	30.1	4.8	-8.0	-21.6
C(=NN1CCCCCC1)c1c[nH]c2ccccc12	5.5	0.9	17.6	-12.2	-2.7	-9.2
O=C(Nc1cccc(Cl)c1)OCC#CCN1CCCC1	-0.5	2.5	62.2*	-14.9	44.9*	-23.1
C#CCOC(=O)C1=CCCN(C)C1	16.6	0.6	83.4	-11.5	106.0*	-13.6
C/C(=N\NC(=S)Nc1ccccc1)c1c(O)n(C)c(=O)n(C)c1=O	24.6	22.5*	-5.3	-4.5	-7.4	9.3
Cc1c2ccncc2c(C)c2c1[nH]c1ccccc12	10.2	5.1	-13.9	13.6	1.6	-5.1
Nc1ccc2nonc2c1[N+](=O)[O-]	19.1	16.6*	3.9	-6.2	13.6	4.7
COC(=O)C1=C(c2ccc(C(C)=O)cc2)C[C@@H]2CC[C@H]1N2C(=O)N1CCC(O)(c2ccc(Cl)cc2)CC1	-1.8	-0.5	-12.3	6.5	-3.6	7.2
CN(C)C1C(=O)C(C(N)=O)=C(O)C2(O)C(=O)C3=C(O)c4c(O)cccc4C(C)(O)C3CC12 (stereo not given)	-11.6	-0.3	-9.3	27.7*	5.7	-4.9
COC1=CC(=O)OC(CCc2ccc3c(c2)OCO3)C1 (stereo not given)	0.6	0.4	0.2	-2.5	-2.0	-2.8
Fc1ccc(CCNCc2ccc(Br)cc2)cc1	40.8*	4.0	-3.2	-15.4	-9.0	3.5
CC1CC(OC(=O)c2ccccc2)CC(C)N1C (stereo not given)	20.5	0.2	42.1*	-4.4	-11.0	-26.0
Nc1cc(N2CCNCC2)ccc1[N+](=O)[O-]	18.0	1.1	-17.4	-8.5	-8.1	10.0
O=C(NCNC(=O)NC1C(=O)NC(=O)N1CO)NC1C(=O)NC(=O)N1CO (stereo not given)	-3.3	-0.3	-32.0	2.6	0.9	3.6
SMILES	M1 PAM parental	M1 ag parental	M1 antag	CHO-K1 Ca antag	M1 ag	M1 PAM
CCOC(=O)CC(SP1(=S)OCC2(CC=CCC2)CO1)C(=O)OCC (stereo not given)	-6.4	10.0	23.8*	-1.0	0.5	-20.5
CC[C@H]1CN2CCC1C[C@H]2[C@H](O)c1ccnc2ccc(OC)cc12 (stereo not given in full)	-4.2	0.1	13.8	8.1	-6.9	-16.5
COc1ccc(S(=O)(=O)N2Cc3ccccc3-n3nncc3C2)cc1	17.8	4.6	-3.4	-12.1	-4.4	-2.6
CCC[N+]12CCC(CC1)C(=C(c1ccccc1)c1ccccc1)C2	-9.7	-0.2	98.9*	-11.7	-6.8	-25.5
O=C(c1cccs1)N1CCC(C(=O)O)(c2ccccc2)CC1	34.2	1.3	-14.6	-25.3	-1.9	9.1
C1CC2OC2CC1C1CO1 (stereo not given)	2.8	-0.3	-9.3	-9.4	-1.7	1.7
CN1CCC(O)(c2ccc(Cl)cc2)C(C(=O)c2ccc(Cl)cc2)C1 (stereo not given)	-4.2	-0.6	30.3*	9.0	-9.5	-25.4
O=C(c1cccs1)C1CN2CCC1CC2 (stereo not given)	7.3	-0.1	38.4*	-3.4	-5.4	-19.4
CCN1CCN(Cc2cc(Br)cc(OC)c2O)CC1	28.6	0.5	55.6*	-7.7	-7.0	-22.1
CCOP(=S)(OCC)Oc1cc(C)oc(=O)c1	-2.2	0.7	1.0	-2.8	-1.7	29.1*
O=C(Nc1ccc(Cl)cc1)OC1CN2CCC1CC2 (stereo not given)	5.2	10.0	21.5	3.9	-0.1	-13.8
COC(=O)c1ccc(N2CCN(C)CC2)c([N+](=O)[O-])c1	9.8	19.2*	2.0	4.6	-12.6	-2.5
CN(C)P(=NC(=S)c1cccn1C)(N(C)C)N(C)C	1.9	-0.3	32.9*	-20.7	-11.5	-23.9
CCCC[N+]12CCC(CC1)C(=C(c1ccccc1)c1ccccc1)C2	-12.6	0.0	99.4*	2.7	-13.6	-25.9
O=c1c2ccccc2nc(/C=C/c2ccc3c(c2)OCO3)n1-c1cccc(O)c1	-13.6	-0.1	14.7	25.8*	-2.3	-7.5
COc1ccccc1CCNCc1cccc(C(F)(F)F)c1	9.6	1.1	-10.5	-5.7	-2.5	4.0
CC(C)S(=O)(=O)N1Cc2ccccc2-n2nncc2C1	-11.2	0.0	46.5*	9.2	-10.8	-27.8
C#C[C@]1(O)CCC2C3C(=O)C=C4C=CCC[C@]4(C)C3CC[C@@]21C (stereo not given in full)	4.4	7.0	0.5	-5.2	1.4	-6.9
C[C@@H]1CN([C@@H](C)CO)C(=O)CCCn2nncc2CO[C@H]1CN(C)C(=O)Oc1ccc2ccccc2c1	15.2	-0.1	-18.4	0.3	-7.9	9.2
O=S(=O)(c1ccccc1)C1CN1c1c(F)c(F)c(F)c(F)c1F (stereo not given)	7.2	0.9	.	-21.2	.	.
Nc1ncn[nH]1	13.5	0.8	-21.9	-15.7	-1.4	11.5
COC1=C(OC)[C@]23CCc4ccc(OC)c(OC)c4[C@]2(CCN3C)CC1=O	-16.5	-0.2	5.7	6.3	1.5	10.6
CCOc1cc2c(cc1OCC)-n1cccc1C(c1cc(OC)ccc1F)NC2 (stereo not given)	3.5	1.0	3.2	-14.0	-6.9	3.5
